The results in this text go back to PubChem BioAssay.

SMILES strings stand for the structures. Calls of active or inactive are those of the source.

A short description of assay [1]: small molecules captured by biotinylated probe aFSTL3 – biochemical, small-molecule microarray, fluorescence 635/667, stem cell growth factor project, primary screen (AID 1064).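 Further: measures binding of the biotinylated anti-FSTL3 antibody to printed compounds.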 To be noted: higher = more signal.
Assay [2] in a line: binders from COS7 lysate, DM2A8 probe, primary screen, torsin A project, cell lysate, small-molecule microarray, fluorescence 635/667 (AID 1065). To be noted: higher = more signal, COS7 lysate expressing mutant human TOR1A.
Assay [3] in a line: small molecules captured by biotinylated probe aFGF2 – biochemical, small-molecule microarray, fluorescence 635/667, stem cell growth factor project, primary screen (AID 1067).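 Further: measures binding of biotinylated aFGF2 protein to printed compounds on slides; z-score merges feature fluorescence and signal-to-noise across triplicate slides.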 The conditions noted are these: higher = more signal.
Assay [4] is described as follows: small molecules captured by biotinylated probe aFGF10 – biochemical, small-molecule microarray, fluorescence 635/667, stem cell growth factor project, primary screen (AID 1071).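 Further: score merges 667 nm spot intensity and signal to noise from triplicate slides.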 To be noted: higher = more signal.
In assay [5] the target is Neurogenic locus notch homolog protein 2 (Homo sapiens) (UniProt Q04721). In words: small molecules binding Notch2 protein – biochemical, small-molecule microarray, 635 nm fluorescence, stem cell growth factors, primary screen (AID 1073). The conditions noted are these: higher = more signal.
Assay [6] deals with Pro-neuregulin-1, membrane-bound isoform (Homo sapiens) (UniProt Q02297). In words: small molecules binding neuregulin-1 protein – biochemical, small-molecule microarray, fluorescence 635/667, psychiatric disease protein project, primary screen (AID 1075).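 Further: score combines 667 nm spot fluorescence with signal to noise.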 To be noted: NRG1 binding, 635 nm fluorescence, higher = more signal.
Sequence of Pro-neuregulin-1, membrane-bound isoform (Homo sapiens) (Q02297 whole entry, looked up, the tested form may be a part, canonical isoform): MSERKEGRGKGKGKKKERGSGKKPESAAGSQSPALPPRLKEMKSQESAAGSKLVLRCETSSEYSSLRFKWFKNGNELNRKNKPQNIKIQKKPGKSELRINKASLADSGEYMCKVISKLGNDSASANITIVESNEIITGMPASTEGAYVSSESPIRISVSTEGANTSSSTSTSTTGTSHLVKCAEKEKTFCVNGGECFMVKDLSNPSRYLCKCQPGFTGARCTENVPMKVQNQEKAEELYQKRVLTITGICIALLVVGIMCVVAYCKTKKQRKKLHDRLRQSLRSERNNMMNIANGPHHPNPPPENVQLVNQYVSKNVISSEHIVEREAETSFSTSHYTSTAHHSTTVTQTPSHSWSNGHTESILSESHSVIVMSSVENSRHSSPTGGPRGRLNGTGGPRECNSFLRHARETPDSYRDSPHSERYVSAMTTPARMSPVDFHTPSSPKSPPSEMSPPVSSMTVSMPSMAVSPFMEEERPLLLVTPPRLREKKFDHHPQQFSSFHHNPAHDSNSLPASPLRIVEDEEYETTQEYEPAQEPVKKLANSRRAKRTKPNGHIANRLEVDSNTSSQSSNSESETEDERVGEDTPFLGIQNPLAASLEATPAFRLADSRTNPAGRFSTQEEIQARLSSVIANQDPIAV
The test system of assay [7] is Neuregulin-1 EGF-like domain. In words: small molecules binding NRG1 EGF domain – biochemical, small-molecule microarray, 635 nm fluorescence, primary screen (AID 1081).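 Further: binding of the protein to compounds printed on small-molecule microarray slides.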 To be noted: higher = more signal.
A short description of assay [8]: FRG1 expression reporter modulators in myotubes – cell-based, C2C12 myotubes, firefly/Renilla luciferase, luminescence, FRG1 inhibition for FSHD, primary screen (AID 1084). To be noted: FRG1 promoter luciferase, higher = more signal, called active from +8 up or from −8 down.
Assay [9] can be described thus: small molecules captured by biotinylated probe aFST – biochemical, small-molecule microarray, fluorescence 635/667, stem cell growth factor project, primary screen (AID 1086).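 Further: score merges 667 nm fluorescence with signal-to-noise of each printed compound spot.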 The conditions noted are these: higher = more signal.
The nature of assay [10]: binders of probe aHhip on microarray, primary screen, stem cell growth factor project, biochemical, small-molecule microarray, fluorescence 635/667 (AID 1087).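 Further: score merges spot fluorescence at 667nm with spot signal to noise ratio.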 The conditions noted are these: higher = more signal.
Assay [11] has as its system PRMT1 (protein arginine N-methyltransferase 1). In words: small molecules binding arginine methyltransferase PRMT1 – biochemical, small-molecule microarray, 635 nm fluorescence, primary screen (AID 1088).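 Further: binding of Prmt1 protein to compounds spotted on small-molecule microarray slides.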 The conditions noted are these: higher = more signal.
Assay [12] is described as follows: growth effects on S. cerevisiae YJM789 – YJM789 clinical isolate, OD600, 24 h, basal, primary screen (AID 1089).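 Further: growth of clinical yeast isolate S. cerevisiae YJM 789 seeded 1000 cells per well; test concentration not given here.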 To be noted: higher = more signal, called active from +8 up or from −8 down.
Assay [13] can be described thus: S. pombe growth modifiers, basal conditions – strain 972, OD600, 24 h, no modulator, primary screen (AID 1090).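 Further: basal condition with compound alone and no growth modifier present; test concentration not given here.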 To be noted: S. pombe 972 growth, higher = more signal, called active from +8 up or from −8 down.
A short description of assay [14]: budding yeast growth modifiers under rapamycin – strain BY4716, OD600, 96 h, primary screen (AID 1091). Further: test concentration not given here. The conditions noted are these: S. cerevisiae BY4716 + rapamycin, higher = more signal, called active from +8 up or from −8 down.
For assay [15], the target named is Torsin-1A-interacting protein 2 (Homo sapiens) (UniProt Q8NFQ8). In words: small molecules binding lysate-expressed LULL1 – cell lysate, human LULL1 lysate, 635/667 nm fluorescence, primary screen (AID 1092).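 Further: probe is lysate of COS7 cells overexpressing human LULL1; score merges per-feature 667 nm fluorescence with signal-to-noise.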 To be noted: small-molecule microarray, hLULL1 lysate binding, 635 nm fluorescence; higher = more signal.
Sequence of Torsin-1A-interacting protein 2 (Homo sapiens) (Q8NFQ8 whole entry, looked up): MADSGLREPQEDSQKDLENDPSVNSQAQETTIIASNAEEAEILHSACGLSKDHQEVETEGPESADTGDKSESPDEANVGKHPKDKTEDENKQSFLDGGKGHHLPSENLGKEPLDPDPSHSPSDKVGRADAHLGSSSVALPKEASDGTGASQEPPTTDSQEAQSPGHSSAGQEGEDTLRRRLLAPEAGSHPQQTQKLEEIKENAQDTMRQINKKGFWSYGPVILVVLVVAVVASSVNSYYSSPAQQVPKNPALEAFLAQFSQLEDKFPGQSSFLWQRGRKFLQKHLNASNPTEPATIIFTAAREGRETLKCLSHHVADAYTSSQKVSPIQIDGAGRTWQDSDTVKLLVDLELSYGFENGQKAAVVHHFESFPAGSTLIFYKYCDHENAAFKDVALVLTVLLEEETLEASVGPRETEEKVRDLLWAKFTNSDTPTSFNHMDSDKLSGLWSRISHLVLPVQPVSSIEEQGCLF
A short description of assay [16]: optical density change of DRC41 E. coli – strain DRC41, OD650, 24 h, E. coli filamentation project, primary screen (AID 1093).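 Further: MC1000 strain lacking acrAB efflux and sulA so SOS filamentation is blocked; test concentration not given here.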 The conditions noted are these: E. coli DRC41 growth, higher = more signal, called active from +8 up or from −8 down.
Assay [17] in a line: probe aLefty2 binding to arrayed compounds – biochemical, biotinylated probe, 635/667 nm fluorescence, primary screen (AID 1094).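 Further: score merges spot fluorescence near 667 nm with spot signal-to-noise ratio.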 To be noted: small-molecule microarray, higher = more signal.
In assay [18] the test system is Noggin (protein binding on small-molecule microarray). Nature of the assay: small molecules binding Noggin protein – biochemical, 635/667 nm fluorescence, primary screen (AID 1095).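 Further: score merges 667 nm feature fluorescence with signal to noise over triplicate slides.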 The conditions noted are these: 635 nm fluorescence, higher = more signal.
The target of assay [19] is Neurogenic locus notch homolog protein 3 (Homo sapiens) (UniProt Q9UM47). In words: small molecules binding NOTCH3 protein – biochemical, 635/667 nm fluorescence, primary screen (AID 1096). To be noted: small-molecule microarray, 635 nm fluorescence, higher = more signal.
Sequence of Neurogenic locus notch homolog protein 3 (Homo sapiens) (Q9UM47 whole entry, looked up): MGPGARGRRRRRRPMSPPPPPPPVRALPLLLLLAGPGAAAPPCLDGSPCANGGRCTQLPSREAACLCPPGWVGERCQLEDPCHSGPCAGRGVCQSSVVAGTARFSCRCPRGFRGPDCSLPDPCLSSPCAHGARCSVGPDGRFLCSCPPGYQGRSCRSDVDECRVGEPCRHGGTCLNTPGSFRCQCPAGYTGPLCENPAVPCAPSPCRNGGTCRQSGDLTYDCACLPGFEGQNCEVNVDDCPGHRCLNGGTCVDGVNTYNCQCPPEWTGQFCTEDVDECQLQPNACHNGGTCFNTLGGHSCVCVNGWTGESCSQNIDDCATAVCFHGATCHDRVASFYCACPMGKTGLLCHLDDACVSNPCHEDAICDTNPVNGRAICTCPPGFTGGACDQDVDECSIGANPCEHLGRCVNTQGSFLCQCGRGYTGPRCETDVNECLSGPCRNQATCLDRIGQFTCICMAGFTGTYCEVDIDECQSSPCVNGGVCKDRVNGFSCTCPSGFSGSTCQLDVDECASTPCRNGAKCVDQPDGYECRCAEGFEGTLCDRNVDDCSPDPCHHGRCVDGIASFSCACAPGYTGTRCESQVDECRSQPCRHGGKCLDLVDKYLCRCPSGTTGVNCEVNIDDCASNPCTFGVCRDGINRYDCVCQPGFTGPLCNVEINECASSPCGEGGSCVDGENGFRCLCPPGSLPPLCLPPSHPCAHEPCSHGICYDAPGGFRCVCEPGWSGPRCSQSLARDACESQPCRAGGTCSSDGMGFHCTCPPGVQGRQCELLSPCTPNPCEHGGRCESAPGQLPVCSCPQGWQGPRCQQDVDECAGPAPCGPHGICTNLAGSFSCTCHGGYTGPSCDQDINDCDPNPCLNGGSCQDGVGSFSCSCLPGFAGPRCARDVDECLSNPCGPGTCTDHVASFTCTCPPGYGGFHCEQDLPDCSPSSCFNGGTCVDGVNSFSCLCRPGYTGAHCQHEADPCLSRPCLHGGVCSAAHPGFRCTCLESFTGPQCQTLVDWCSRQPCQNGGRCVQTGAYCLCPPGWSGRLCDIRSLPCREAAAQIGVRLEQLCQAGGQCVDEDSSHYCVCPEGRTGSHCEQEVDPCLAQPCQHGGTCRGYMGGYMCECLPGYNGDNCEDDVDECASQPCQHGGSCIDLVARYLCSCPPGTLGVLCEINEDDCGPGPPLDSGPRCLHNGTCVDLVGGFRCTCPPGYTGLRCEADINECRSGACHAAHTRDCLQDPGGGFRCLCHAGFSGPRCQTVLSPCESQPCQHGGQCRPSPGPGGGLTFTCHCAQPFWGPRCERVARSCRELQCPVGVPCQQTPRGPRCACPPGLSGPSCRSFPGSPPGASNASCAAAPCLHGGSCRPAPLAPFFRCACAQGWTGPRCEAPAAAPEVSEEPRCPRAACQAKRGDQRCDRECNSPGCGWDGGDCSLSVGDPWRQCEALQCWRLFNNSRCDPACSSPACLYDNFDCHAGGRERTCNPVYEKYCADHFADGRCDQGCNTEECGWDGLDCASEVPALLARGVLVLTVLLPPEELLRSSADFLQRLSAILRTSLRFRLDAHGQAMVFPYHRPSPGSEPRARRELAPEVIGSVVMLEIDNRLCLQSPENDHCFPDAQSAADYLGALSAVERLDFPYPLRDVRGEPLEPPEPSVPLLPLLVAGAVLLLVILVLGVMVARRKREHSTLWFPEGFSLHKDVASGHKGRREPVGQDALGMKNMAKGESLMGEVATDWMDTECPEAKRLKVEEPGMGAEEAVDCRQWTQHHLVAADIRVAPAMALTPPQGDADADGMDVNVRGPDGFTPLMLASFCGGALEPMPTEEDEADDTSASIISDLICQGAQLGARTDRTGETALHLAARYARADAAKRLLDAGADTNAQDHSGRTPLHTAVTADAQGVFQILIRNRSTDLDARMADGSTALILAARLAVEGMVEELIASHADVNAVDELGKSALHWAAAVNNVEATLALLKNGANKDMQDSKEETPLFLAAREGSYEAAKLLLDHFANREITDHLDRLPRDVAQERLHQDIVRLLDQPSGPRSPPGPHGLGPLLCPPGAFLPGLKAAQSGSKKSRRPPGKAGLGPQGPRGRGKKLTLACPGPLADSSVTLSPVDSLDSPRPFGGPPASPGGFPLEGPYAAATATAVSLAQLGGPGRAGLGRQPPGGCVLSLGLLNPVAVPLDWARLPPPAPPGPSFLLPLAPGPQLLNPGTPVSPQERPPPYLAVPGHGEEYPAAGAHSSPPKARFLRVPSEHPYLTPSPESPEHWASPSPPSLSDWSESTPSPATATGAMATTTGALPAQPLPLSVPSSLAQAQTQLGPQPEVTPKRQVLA
Assay [20] in a line: probe aEGFR binding to arrayed compounds – biochemical, biotinylated probe, 635/667 nm fluorescence, primary screen (AID 1097).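 Further: probe is a biotinylated anti-EGFR antibody binding compounds printed on slides; score combines fluorescence near 667 nm and signal to noise of each spot.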 The conditions noted are these: small-molecule microarray, higher = more signal.

On to `COCCOC(=O)N1C(=O)[C@@]2(c3ccccc31)[C@H](c1ccc(OCCO)cc1)N1[C@H](c3ccccc3)[C@H](c3ccccc3)OC(=O)[C@H]1[C@@H]2C(=O)Nc1nc2ccccc2s1`, for which the composite z-score is -0.436 in assay [1]; -0.504 in assay [2]; -0.0848 in assay [3]; 0.26 in [4]; 0.829 in [5]; 1.07 in assay [6]. In addition, the composite z-score in assay [7] was 1.25; in assay [9], 0.439; in [10] it was 0.154; in assay [11], 1.45; in assay [15], 3.13; in assay [17], 0.0305. Besides, the composite z-score is 0.396 in [18], 1.13 in assay [19] and -0.0039 in assay [20]. For the same compound, the z-score in [8] is -0.567 (inactive); in assay [12], 0.405 (inactive); in [13], 0.371 (inactive); in assay [14], 2.33 (inactive); in assay [16], 1.16 (inactive).

Turning to `CC(C)(C)OC(=O)CC[C@@]1(C(=O)O)N=C(c2ccc(OCCCO)cc2)O[C@@H]1c1ccccc1CN=[N+]=[N-]`, the composite z-score in assay [1] was 0.761; in assay [2], 0.348; in [3], 0.0732; in assay [4], 0.246; in assay [5] it was 0.717; in [6] it was 1.03. The composite z-score in [7] worked out at 1.19; in assay [9], 0.971; in assay [10], 0.259; in assay [11] it was 1.29; in assay [15], 2.84; in assay [17] it was 0.36. Moreover, the values for the composite z-score in assay [18], in assay [19] and in assay [20] were -0.195, 0.44 and 0.272, respectively. The z-score is 5.39 (inactive) in assay [8]; 0.947 (inactive) in [12]; 0.642 (inactive) in assay [13]; 0.0515 (inactive) in assay [14]; 0.882 (inactive) in assay [16].

Take `COc1ccc(C(O)C2C=CC3C(=O)N(c4ccccc4)C(=O)C3N2Nc2ccccc2)cc1OCc1ccccc1` (stereo not given): the composite z-score in assay [1] worked out at 0.12; in assay [2] it was 0.748; in assay [3], 0.206; in assay [4] it was 1.1; in assay [5] it was 1.51; in assay [6] it was 1.48. Also, the composite z-score is 1.15 in assay [7]; 1.64 in [9]; 0.0515 in assay [10]; 1.57 in [11]; 3.53 in assay [15]; 0.104 in assay [17]. The composite z-score is 0.88 in assay [18], 1.03 in assay [19] and 0.0386 in assay [20]. Besides, the z-score in [8] was 0.0678 (inactive); in assay [12], -0.177 (inactive); in assay [13] it was 1.3 (inactive); in assay [14], 0.25 (inactive); in assay [16] it was -1.2 (inactive).

Turning to `COc1ccc(NN2C(C(O)c3ccco3)C=CC3C(=O)N(C4CCCCC4)C(=O)C32)cc1` (stereo not given), the composite z-score in [1] was -0.0934; in assay [2], 1.14; in [3], -0.051; in assay [4], 1.12; in assay [5], 1.36; in [6], 0.95. For the same compound, the composite z-score was 1.15 in assay [7]; 1.51 in assay [9]; 0.0216 in assay [10]; 1.56 in [11]; 3.06 in assay [15]; 0.0405 in assay [17]. For the same compound, the composite z-score was found to be 0.89 in [18], 1.03 in [19] and 0.191 in assay [20]. Further, the z-score in [8] is 0.592 (inactive); in [12], 0.0039 (inactive); in assay [13], -0.134 (inactive); in [14], 0.705 (inactive); in [16], -0.465 (inactive).

On to `COC(=O)[C@@]1(Cc2ccccc2)[C@H]2c3cc(C(=O)N4CCCC4)n(Cc4ccsc4Br)c3C[C@H]2CN1C(=O)c1ccccc1`, for which the composite z-score in [1] was 0.166; in assay [2] it was -0.411; in assay [3], 0.281; in [4] it was 0.682; in assay [5], 1.72; in assay [6], 1.46. For the same compound, the composite z-score came out at 1.18 in assay [7]; 1.51 in assay [9]; 0.155 in [10]; 0.12 in assay [11]; 3.43 in [15]; 0.41 in assay [17]. For the same compound, the composite z-score in [18] was -0.142; in [19] it was 1.05; in assay [20], 0.272. Besides, the z-score was -0.444 (inactive) in [8]; 0.333 (inactive) in assay [12]; 1.22 (inactive) in [13]; 1.35 (inactive) in [14]; -0.575 (inactive) in [16].
